Kinases covered data for ten compounds are collected here from article PMC7826789 (International Journal of Molecular Sciences, 2021).

Consider `CNC(=O)c1c(F)cccc1Nc1nc(Nc2cc3c(cc2OC)CCN3C(=O)CN(C)C)nc2[nH]ccc12` [GSK1838705], for which the Kinases covered result in the experiment with MYLK was “MYLK”.
On to `Cc1cnc(Nc2ccc(F)cc2Cl)nc1-c1c[nH]c(C(=O)N[C@H](CO)c2cccc(Cl)c2)c1` [Vertex 11e], for which the Kinases covered result with MAPK1 is recorded as “MAPK1”; in the experiment with MAPK3, “MAPK3”.
On to `COc1ccc(-c2cc3c(C)nc(N)nc3n([C@H]3CC[C@H](OCCO)CC3)c2=O)cn1` [PFE-PKIS 29], for which the Kinases covered result in the experiment on MTOR is given as “MTOR”.
With `Nc1nccc(-c2c(-c3ccc(F)cc3)ncn2C2CCN(Cc3ccccc3)CC2)n1` [SB-219980], the Kinases covered entry was “MAPK14” in the experiment on MAPK14 and “MAPK9” with MAPK9.
`Cc1ccc(-c2cc(-c3c[nH]nc3-c3ccccn3)ccn2)cc1` [GW684088]: the Kinases covered result in the experiment on MINK1 was “MINK1”.
In the case of `CCOc1cc(N2CCC(O)CC2)ccc1Nc1ncc2c(n1)N(C)c1ccccc1C(=O)N2C` [XMD8-92], the Kinases covered entry with MAPK7 was “MAPK7”.
`CC(C)COC(=O)c1ccc2c(c1)/C(=C/Nc1ccc(S(N)(=O)=O)cc1)C(=O)N2` [GW416981X]: the Kinases covered entry in the experiment on MELK was “MELK”.
Consider `CN(C)C/C=C/C(=O)Nc1ccc(C(=O)Nc2cccc(Nc3ncc(Cl)c(-c4c[nH]c5ccccc45)n3)c2)cc1` [THZ1], for which the Kinases covered result with MAPK8 is listed as “MAPK8”.
As for `Cc1ccc(-n2nc(C(C)(C)C)cc2NC(=O)Nc2ccc(OCCN3CCOCC3)cc2)cc1` [BIRB0876BS], the Kinases covered result with MAPK14 is “MAPK14”.
On to `FC1=CC(C3=NC2=CC(OC)=C(OC)C=C2C(N[C@H]4[C@H]([C@](C)(O)C)CNC4)=N3)=C(O)C=C1.Cl.Cl` [CCT241533], for which, in the experiment on MARK3, the Kinases covered entry is “MARK3”.
